# Data reported in ChEMBL document CHEMBL1961873, “Compounds: GSK PKIS; Assays: Nanosyn kinase panel” (2012).
# Legend:
# [1] = biological target: Ribosomal protein S6 kinase alpha-3 (Homo sapiens) (UniProt P51812); conditions: at 0.1 µM
# [2] = biological target: Ribosomal protein S6 kinase alpha-3 (Homo sapiens) (UniProt P51812); conditions: at 1 µM
# [3] = biological target: Ribosomal protein S6 kinase alpha-2 (Homo sapiens) (UniProt Q15349); conditions: at 0.1 µM
# [4] = biological target: Ribosomal protein S6 kinase alpha-2 (Homo sapiens) (UniProt Q15349); conditions: at 1 µM
# [5] = biological target: Ribosomal protein S6 kinase alpha-6 (Homo sapiens) (UniProt Q9UK32); conditions: at 0.1 µM
# [6] = biological target: Ribosomal protein S6 kinase alpha-6 (Homo sapiens) (UniProt Q9UK32); conditions: at 1 µM
# [7] = biological target: Serine/threonine-protein kinase Sgk1 (Homo sapiens) (UniProt O00141); conditions: at 0.1 µM
# [8] = biological target: Serine/threonine-protein kinase Sgk1 (Homo sapiens) (UniProt O00141); conditions: at 1 µM
# [9] = biological target: Serine/threonine-protein kinase Sgk2 (Homo sapiens) (UniProt Q9HBY8); conditions: at 0.1 µM
# [10] = biological target: Serine/threonine-protein kinase Sgk2 (Homo sapiens) (UniProt Q9HBY8); conditions: at 1 µM
# [11] = biological target: Serine/threonine-protein kinase Sgk3 (Homo sapiens) (UniProt Q96BR1); conditions: at 0.1 µM
# [12] = biological target: Serine/threonine-protein kinase Sgk3 (Homo sapiens) (UniProt Q96BR1); conditions: at 1 µM
# [13] = biological target: 5'-AMP-activated protein kinase catalytic subunit alpha-1 (Homo sapiens) (UniProt Q13131); conditions: at 0.1 µM
# [14] = biological target: 5'-AMP-activated protein kinase catalytic subunit alpha-1 (Homo sapiens) (UniProt Q13131); conditions: at 1 µM
# [15] = biological target: 5'-AMP-activated protein kinase catalytic subunit alpha-2 (Homo sapiens) (UniProt P54646); conditions: at 0.1 µM
# [16] = biological target: 5'-AMP-activated protein kinase catalytic subunit alpha-2 (Homo sapiens) (UniProt P54646); conditions: at 1 µM
# [17] = biological target: NUAK family SNF1-like kinase 1 (Homo sapiens) (UniProt O60285); conditions: at 0.1 µM
# [18] = biological target: NUAK family SNF1-like kinase 1 (Homo sapiens) (UniProt O60285); conditions: at 1 µM
# [19] = biological target: Serine/threonine-protein kinase BRSK1 (Homo sapiens) (UniProt Q8TDC3); conditions: at 0.1 µM
# [20] = biological target: Serine/threonine-protein kinase BRSK1 (Homo sapiens) (UniProt Q8TDC3); conditions: at 1 µM
# [21] = biological target: Serine/threonine-protein kinase BRSK2 (Homo sapiens) (UniProt Q8IWQ3); conditions: at 0.1 µM
# [22] = biological target: Serine/threonine-protein kinase BRSK2 (Homo sapiens) (UniProt Q8IWQ3); conditions: at 1 µM
# [23] = biological target: Calcium/calmodulin-dependent protein kinase type 1D (Homo sapiens) (UniProt Q8IU85); conditions: at 0.1 µM
# [24] = biological target: Calcium/calmodulin-dependent protein kinase type 1D (Homo sapiens) (UniProt Q8IU85); conditions: at 1 µM
# [25] = biological target: Calcium/calmodulin-dependent protein kinase type II subunit alpha (Homo sapiens) (UniProt Q9UQM7); conditions: at 0.1 µM
# [26] = biological target: Calcium/calmodulin-dependent protein kinase type II subunit alpha (Homo sapiens) (UniProt Q9UQM7); conditions: at 1 µM
# [27] = biological target: Calcium/calmodulin-dependent protein kinase type II subunit delta (Homo sapiens) (UniProt Q13557); conditions: at 0.1 µM
# [28] = biological target: Calcium/calmodulin-dependent protein kinase type II subunit delta (Homo sapiens) (UniProt Q13557); conditions: at 1 µM
# [29] = biological target: Calcium/calmodulin-dependent protein kinase type IV (Homo sapiens) (UniProt Q16566); conditions: at 0.1 µM
# [30] = biological target: Calcium/calmodulin-dependent protein kinase type IV (Homo sapiens) (UniProt Q16566); conditions: at 1 µM
# [31] = biological target: Serine/threonine-protein kinase Chk1 (Homo sapiens) (UniProt O14757); conditions: at 0.1 µM
# [32] = biological target: Serine/threonine-protein kinase Chk1 (Homo sapiens) (UniProt O14757); conditions: at 1 µM
# [33] = biological target: Serine/threonine-protein kinase Chk2 (Homo sapiens) (UniProt O96017); conditions: at 0.1 µM
# [34] = biological target: Serine/threonine-protein kinase Chk2 (Homo sapiens) (UniProt O96017); conditions: at 1 µM
# [35] = biological target: Death-associated protein kinase 1 (Homo sapiens) (UniProt P53355); conditions: at 0.1 µM
# [36] = biological target: Death-associated protein kinase 1 (Homo sapiens) (UniProt P53355); conditions: at 1 µM
# [37] = biological target: Serine/threonine-protein kinase DCLK2 (Homo sapiens) (UniProt Q8N568); conditions: at 0.1 µM
# [38] = biological target: Serine/threonine-protein kinase DCLK2 (Homo sapiens) (UniProt Q8N568); conditions: at 1 µM
# [39] = biological target: MAP kinase-activated protein kinase 2 (Homo sapiens) (UniProt P49137); conditions: at 0.1 µM
# [40] = biological target: MAP kinase-activated protein kinase 2 (Homo sapiens) (UniProt P49137); conditions: at 1 µM
# [41] = biological target: MAP kinase-activated protein kinase 3 (Homo sapiens) (UniProt Q16644); conditions: at 0.1 µM
# [42] = biological target: MAP kinase-activated protein kinase 3 (Homo sapiens) (UniProt Q16644); conditions: at 1 µM
# [43] = biological target: Serine/threonine-protein kinase MARK1 (Homo sapiens) (UniProt Q9P0L2); conditions: at 0.1 µM
# [44] = biological target: Serine/threonine-protein kinase MARK1 (Homo sapiens) (UniProt Q9P0L2); conditions: at 1 µM
# [45] = biological target: MAP/microtubule affinity-regulating kinase 3 (Homo sapiens) (UniProt P27448); conditions: at 0.1 µM
# [46] = biological target: MAP/microtubule affinity-regulating kinase 3 (Homo sapiens) (UniProt P27448); conditions: at 1 µM
# [47] = biological target: MAP/microtubule affinity-regulating kinase 4 (Homo sapiens) (UniProt Q96L34); conditions: at 0.1 µM
# [48] = biological target: MAP/microtubule affinity-regulating kinase 4 (Homo sapiens) (UniProt Q96L34); conditions: at 1 µM
# [49] = biological target: Maternal embryonic leucine zipper kinase (Homo sapiens) (UniProt Q14680); conditions: at 0.1 µM
# [50] = biological target: Maternal embryonic leucine zipper kinase (Homo sapiens) (UniProt Q14680); conditions: at 1 µM
# [51] = biological target: MAP kinase-interacting serine/threonine-protein kinase 1 (Homo sapiens) (UniProt Q9BUB5); conditions: at 0.1 µM
# [52] = biological target: MAP kinase-interacting serine/threonine-protein kinase 1 (Homo sapiens) (UniProt Q9BUB5); conditions: at 1 µM
# [53] = biological target: MAP kinase-interacting serine/threonine-protein kinase 2 (Homo sapiens) (UniProt Q9HBH9); conditions: at 0.1 µM
# [54] = biological target: MAP kinase-interacting serine/threonine-protein kinase 2 (Homo sapiens) (UniProt Q9HBH9); conditions: at 1 µM
# [55] = biological target: Serine/threonine-protein kinase MARK2 (Homo sapiens) (UniProt Q7KZI7); conditions: at 0.1 µM
# [56] = biological target: Serine/threonine-protein kinase MARK2 (Homo sapiens) (UniProt Q7KZI7); conditions: at 1 µM
# Calcium/calmodulin-dependent protein kinase type 1D (Homo sapiens), sequence (Q8IU85 whole entry, looked up): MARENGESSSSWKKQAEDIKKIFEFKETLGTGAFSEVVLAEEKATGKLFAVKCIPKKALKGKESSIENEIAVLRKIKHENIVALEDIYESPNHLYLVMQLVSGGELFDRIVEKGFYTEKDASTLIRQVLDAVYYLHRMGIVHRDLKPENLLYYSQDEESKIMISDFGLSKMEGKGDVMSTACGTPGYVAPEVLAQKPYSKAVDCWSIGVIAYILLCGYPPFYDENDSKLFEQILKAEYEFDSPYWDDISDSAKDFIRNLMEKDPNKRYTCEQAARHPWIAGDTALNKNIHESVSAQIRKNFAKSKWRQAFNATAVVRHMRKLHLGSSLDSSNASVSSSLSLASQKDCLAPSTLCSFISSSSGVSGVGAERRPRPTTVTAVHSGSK
# Serine/threonine-protein kinase Chk2 (Homo sapiens), sequence (O96017 whole entry): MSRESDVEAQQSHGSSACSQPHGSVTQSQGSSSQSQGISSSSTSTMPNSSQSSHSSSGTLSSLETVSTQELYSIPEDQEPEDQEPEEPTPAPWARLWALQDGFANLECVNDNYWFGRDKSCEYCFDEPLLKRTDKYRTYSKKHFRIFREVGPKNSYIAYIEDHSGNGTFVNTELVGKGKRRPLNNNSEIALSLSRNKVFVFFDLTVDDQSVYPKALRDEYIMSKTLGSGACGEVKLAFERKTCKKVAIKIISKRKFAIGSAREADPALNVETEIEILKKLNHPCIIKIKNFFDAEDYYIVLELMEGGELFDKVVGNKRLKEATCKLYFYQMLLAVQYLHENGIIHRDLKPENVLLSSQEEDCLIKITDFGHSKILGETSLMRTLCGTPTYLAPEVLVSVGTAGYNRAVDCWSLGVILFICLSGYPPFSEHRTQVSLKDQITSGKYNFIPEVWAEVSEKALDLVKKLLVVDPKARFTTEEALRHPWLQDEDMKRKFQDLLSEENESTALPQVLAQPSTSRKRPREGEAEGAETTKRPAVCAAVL
# Serine/threonine-protein kinase Sgk1 (Homo sapiens), sequence (O00141 whole entry): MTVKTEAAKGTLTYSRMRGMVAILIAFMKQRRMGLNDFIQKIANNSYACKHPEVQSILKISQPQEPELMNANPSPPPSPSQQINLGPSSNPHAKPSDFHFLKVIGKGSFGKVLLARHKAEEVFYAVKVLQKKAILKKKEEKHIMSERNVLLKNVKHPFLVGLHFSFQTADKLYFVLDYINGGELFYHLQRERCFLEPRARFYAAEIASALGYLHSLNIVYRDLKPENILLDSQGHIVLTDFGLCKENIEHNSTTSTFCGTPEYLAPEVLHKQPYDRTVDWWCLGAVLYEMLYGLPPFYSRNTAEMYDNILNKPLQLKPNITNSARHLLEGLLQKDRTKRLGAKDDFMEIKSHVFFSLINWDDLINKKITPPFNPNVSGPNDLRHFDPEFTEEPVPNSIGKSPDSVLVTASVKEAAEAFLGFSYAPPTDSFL
# Serine/threonine-protein kinase Chk1 (Homo sapiens), sequence (O14757 whole entry): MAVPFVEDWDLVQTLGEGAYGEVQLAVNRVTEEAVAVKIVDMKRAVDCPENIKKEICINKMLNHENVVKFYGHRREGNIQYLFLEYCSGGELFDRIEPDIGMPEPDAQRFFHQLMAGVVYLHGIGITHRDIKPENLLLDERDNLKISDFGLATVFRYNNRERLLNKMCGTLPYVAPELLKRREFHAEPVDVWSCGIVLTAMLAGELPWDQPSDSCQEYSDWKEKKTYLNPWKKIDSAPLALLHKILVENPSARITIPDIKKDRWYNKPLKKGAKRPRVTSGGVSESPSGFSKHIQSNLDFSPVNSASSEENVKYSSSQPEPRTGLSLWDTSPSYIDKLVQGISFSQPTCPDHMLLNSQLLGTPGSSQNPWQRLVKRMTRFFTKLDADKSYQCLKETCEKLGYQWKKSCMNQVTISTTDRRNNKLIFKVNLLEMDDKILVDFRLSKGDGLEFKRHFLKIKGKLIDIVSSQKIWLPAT
# NUAK family SNF1-like kinase 1 (Homo sapiens), sequence (O60285 whole entry): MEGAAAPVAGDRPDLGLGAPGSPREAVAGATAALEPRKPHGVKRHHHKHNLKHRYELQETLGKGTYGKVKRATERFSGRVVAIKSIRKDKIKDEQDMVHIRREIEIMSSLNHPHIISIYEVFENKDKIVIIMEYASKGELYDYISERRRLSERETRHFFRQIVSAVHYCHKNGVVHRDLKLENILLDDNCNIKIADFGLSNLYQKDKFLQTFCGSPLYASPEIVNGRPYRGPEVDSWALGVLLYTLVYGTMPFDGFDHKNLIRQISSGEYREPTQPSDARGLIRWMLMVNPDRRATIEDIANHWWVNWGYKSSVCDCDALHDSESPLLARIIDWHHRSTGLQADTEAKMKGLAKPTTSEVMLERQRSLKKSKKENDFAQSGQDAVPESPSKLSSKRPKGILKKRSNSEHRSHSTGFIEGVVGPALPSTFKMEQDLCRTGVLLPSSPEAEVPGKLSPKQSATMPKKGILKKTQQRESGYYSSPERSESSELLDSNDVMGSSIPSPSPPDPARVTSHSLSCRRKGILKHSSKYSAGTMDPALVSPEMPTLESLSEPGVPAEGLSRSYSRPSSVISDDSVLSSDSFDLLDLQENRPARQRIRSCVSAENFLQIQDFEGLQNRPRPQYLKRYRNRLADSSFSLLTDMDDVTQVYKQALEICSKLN
# Ribosomal protein S6 kinase alpha-2 (Homo sapiens), sequence (Q15349 whole entry): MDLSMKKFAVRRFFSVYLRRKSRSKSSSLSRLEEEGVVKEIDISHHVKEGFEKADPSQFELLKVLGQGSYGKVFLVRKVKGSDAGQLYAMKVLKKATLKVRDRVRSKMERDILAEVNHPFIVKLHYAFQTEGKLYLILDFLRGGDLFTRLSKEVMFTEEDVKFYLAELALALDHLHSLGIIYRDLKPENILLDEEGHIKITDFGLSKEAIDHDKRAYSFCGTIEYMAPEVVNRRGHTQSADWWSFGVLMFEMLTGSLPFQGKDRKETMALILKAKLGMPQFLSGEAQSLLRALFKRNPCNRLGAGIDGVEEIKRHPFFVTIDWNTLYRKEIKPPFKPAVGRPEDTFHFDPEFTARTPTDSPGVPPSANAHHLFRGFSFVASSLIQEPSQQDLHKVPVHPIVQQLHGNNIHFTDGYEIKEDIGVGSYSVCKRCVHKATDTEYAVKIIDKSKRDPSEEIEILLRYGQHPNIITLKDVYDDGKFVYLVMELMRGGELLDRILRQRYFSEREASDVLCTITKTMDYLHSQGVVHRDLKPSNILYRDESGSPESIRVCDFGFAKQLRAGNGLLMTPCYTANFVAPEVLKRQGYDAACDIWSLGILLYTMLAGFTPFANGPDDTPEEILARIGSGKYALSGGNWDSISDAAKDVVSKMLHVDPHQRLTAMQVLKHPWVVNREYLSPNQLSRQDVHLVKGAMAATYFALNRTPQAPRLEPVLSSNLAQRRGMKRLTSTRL
# Serine/threonine-protein kinase Sgk3 (Homo sapiens), sequence (Q96BR1 whole entry): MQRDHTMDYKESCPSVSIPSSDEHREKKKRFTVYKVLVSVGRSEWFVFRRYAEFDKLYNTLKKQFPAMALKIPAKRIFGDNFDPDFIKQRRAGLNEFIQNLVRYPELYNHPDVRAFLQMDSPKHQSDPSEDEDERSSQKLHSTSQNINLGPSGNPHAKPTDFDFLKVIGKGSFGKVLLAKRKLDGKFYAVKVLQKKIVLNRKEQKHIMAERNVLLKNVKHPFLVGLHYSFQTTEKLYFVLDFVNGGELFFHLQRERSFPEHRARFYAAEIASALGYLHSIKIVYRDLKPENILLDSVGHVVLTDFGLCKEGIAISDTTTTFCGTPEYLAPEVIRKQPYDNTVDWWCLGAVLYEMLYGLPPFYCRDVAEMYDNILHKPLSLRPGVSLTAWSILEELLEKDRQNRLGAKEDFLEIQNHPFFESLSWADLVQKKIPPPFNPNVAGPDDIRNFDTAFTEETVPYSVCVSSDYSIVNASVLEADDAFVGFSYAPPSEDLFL
# 5'-AMP-activated protein kinase catalytic subunit alpha-1 (Homo sapiens), sequence (Q13131 whole entry, looked up): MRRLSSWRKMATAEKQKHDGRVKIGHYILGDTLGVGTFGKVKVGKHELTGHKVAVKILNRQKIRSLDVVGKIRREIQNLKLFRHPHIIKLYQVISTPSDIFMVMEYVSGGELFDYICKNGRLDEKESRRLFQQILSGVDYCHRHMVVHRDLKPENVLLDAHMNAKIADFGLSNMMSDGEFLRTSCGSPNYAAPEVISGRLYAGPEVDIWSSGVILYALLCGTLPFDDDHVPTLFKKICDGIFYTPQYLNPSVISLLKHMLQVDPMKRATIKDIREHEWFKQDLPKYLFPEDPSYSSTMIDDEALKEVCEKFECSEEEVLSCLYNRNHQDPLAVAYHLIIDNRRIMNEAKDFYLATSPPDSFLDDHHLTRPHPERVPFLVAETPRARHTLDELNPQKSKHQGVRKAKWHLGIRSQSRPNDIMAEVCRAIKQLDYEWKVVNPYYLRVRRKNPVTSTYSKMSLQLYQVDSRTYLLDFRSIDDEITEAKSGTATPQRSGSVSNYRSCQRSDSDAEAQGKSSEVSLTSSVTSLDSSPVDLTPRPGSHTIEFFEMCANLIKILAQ
# Calcium/calmodulin-dependent protein kinase type II subunit alpha (Homo sapiens), sequence (Q9UQM7 whole entry): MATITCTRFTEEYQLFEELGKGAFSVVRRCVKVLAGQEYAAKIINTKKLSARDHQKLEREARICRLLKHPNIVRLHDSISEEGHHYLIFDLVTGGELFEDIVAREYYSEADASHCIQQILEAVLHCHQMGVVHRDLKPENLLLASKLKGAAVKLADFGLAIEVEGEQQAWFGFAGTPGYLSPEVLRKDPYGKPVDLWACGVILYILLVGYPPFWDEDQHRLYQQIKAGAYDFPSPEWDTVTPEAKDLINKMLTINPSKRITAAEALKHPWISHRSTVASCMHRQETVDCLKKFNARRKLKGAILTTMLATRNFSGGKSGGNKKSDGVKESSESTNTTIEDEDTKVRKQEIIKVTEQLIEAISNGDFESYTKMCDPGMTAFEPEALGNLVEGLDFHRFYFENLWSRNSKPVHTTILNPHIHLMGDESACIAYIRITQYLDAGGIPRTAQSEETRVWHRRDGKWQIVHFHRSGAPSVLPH
smiles,measurement,setting,value
CNC(=O)Oc1cc(C)c(/C=C/c2cncc(C(=O)NC)c2)c(C)c1,inhibition,[1],1.05%
same,inhibition,[2],3.39%
same,inhibition,[3],1.4%
same,inhibition,[4],3.44%
same,inhibition,[5],1.15%
same,inhibition,[6],2.66%
same,inhibition,[7],3.01%
same,inhibition,[8],0.19%
same,inhibition,[9],1.73%
same,inhibition,[10],0.22%
same,inhibition,[11],1.34%
same,inhibition,[12],0.65%
same,inhibition,[13],2.14%
same,inhibition,[14],0.11%
same,inhibition,[15],-0.38%
same,inhibition,[16],2.44%
same,inhibition,[17],-1.06%
same,inhibition,[18],4.07%
same,inhibition,[19],2.89%
same,inhibition,[20],12%
same,inhibition,[21],1.79%
same,inhibition,[22],7.68%
same,inhibition,[23],0.95%
same,inhibition,[24],2.36%
same,inhibition,[25],3.17%
same,inhibition,[26],4.72%
same,inhibition,[27],4.03%
same,inhibition,[28],5.12%
same,inhibition,[29],1.23%
same,inhibition,[30],0.1%
same,inhibition,[31],-2.68%
same,inhibition,[32],-3.25%
same,inhibition,[33],-3.08%
same,inhibition,[34],0.64%
same,inhibition,[35],-4.67%
same,inhibition,[36],-3.09%
same,inhibition,[37],1.08%
same,inhibition,[38],-1.11%
same,inhibition,[39],-2.03%
same,inhibition,[40],-2.01%
same,inhibition,[41],-3.36%
same,inhibition,[42],-4.16%
same,inhibition,[43],1.32%
same,inhibition,[44],0.49%
same,inhibition,[45],3.32%
same,inhibition,[46],5.19%
same,inhibition,[47],0.21%
same,inhibition,[48],0.46%
same,inhibition,[49],1.41%
same,inhibition,[50],3.48%
same,inhibition,[51],5.31%
same,inhibition,[52],30.7%
same,inhibition,[53],3.17%
same,inhibition,[54],25.1%
same,inhibition,[55],-0.87%
same,inhibition,[56],0.31%
